In the supplement of paper PMC12494721:
Structures can show the parent of a compound that is named as a salt.

Columns and labels:
Details in all cases: incubation time: 27 h, anaerobic, 37 °C;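 for the amine columns active = adjusted P below 0.05 in both replicates with a change the same way and a mean fold change under 0.8 or over 1.25; inactive = the rest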
[1] = test system: Clostridium sporogenes DSM 1664; assay: growth (OD595) fold change vs plate DMSO controls (fold change (ratio)); higher = more growth
How it was run: (§1)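 The 96-well mGAM cultures had been kept anaerobic for 27 h at 37 °C before being shaken and read at 595 nm. Blank subtraction, compound background correction with 20 µM compound solutions in water, and a calibration factor of 5 turned the readings into OD. Growth is given as the fold change versus the median of plate DMSO controls. Fold changes above 1.5 were set to NA, and the values are means of 2 biological replicates.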

Escherichia coli IAI1 [2] = assay: as above
How it was run: as §1

[3] = test system: Klebsiella aerogenes DSM 30053; assay: as above
How it was run: as §1

[4] = test system: Ruminococcus gnavus DSM 108212; assay: as above
How it was run: as §1

[5] = test system: Klebsiella aerogenes DSM 30053; assay: fold change of Histamine concentration vs plate DMSO controls (fold change (ratio)); higher = more amine produced, active = hit call of the paper (significant change in both replicates, either direction)
How it was run: (§2)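 In 80 µL wells, cultures of four gut bacterial strains in mGAM started at OD 0.1 before a 1:1 dilution and grew anaerobically at 37 °C for 27 h. Compounds were added to 20 µM final, except sweeteners at 50 µM final. After extraction of whole cultures with cold acetonitrile/methanol plus 0.1% formic acid and centrifugation, amines were measured by LC–triple-quadrupole MS in dynamic MRM mode against external calibration curves, with within-batch drift correction. Values give fold change over DMSO controls on the same plate, averaged across 2 biological replicates.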

[6] = test system: Clostridium sporogenes DSM 1664; assay: fold change of Tryptamine concentration vs plate DMSO controls (fold change (ratio)); higher = more amine produced, active = hit call of the paper (significant change in both replicates, either direction)
How it was run: as §2

[7] = test system: Ruminococcus gnavus DSM 108212; assay: as above
How it was run: as §2

Escherichia coli IAI1 [8] = assay: fold change of Putrescine concentration vs plate DMSO controls (fold change (ratio)); higher = more amine produced, active = hit call of the paper (significant change in both replicates, either direction)
How it was run: as §2

[9] = test system: Klebsiella aerogenes DSM 30053; assay: as above
How it was run: as §2

Escherichia coli IAI1 [10] = assay: fold change of Cadaverine concentration vs plate DMSO controls (fold change (ratio)); higher = more amine produced, active = hit call of the paper (significant change in both replicates, either direction)
How it was run: as §2

[11] = test system: Klebsiella aerogenes DSM 30053; assay: as above
How it was run: as §2

[12] = test system: Ruminococcus gnavus DSM 108212; assay: fold change of 2-Phenylethylamine concentration vs plate DMSO controls (fold change (ratio)); higher = more amine produced, active = hit call of the paper (significant change in both replicates, either direction)
How it was run: as §2

| SMILES | growth [1] | growth (Escherichia coli IAI1 [2]) | growth [3] | growth [4] | fold change of Histamine concentration [5] | fold change of Tryptamine concentration [6] | fold change of Tryptamine concentration [7] | fold change of Putrescine concentration (Escherichia coli IAI1 [8]) | fold change of Putrescine concentration [9] | fold change of Cadaverine concentration (Escherichia coli IAI1 [10]) | fold change of Cadaverine concentration [11] | fold change of 2-Phenylethylamine concentration [12] |
| --- | --- | --- | --- | --- | --- | --- | --- | --- | --- | --- | --- | --- |
| CC1CCc2cc(F)cc3c(=O)c(C(=O)O)cn1c23 (stereo not given) [Flumequine] (20 µM) | 0.015 | 0.0532 | 0.404 | 0.706 | 0.301 (active) | 0.0425 (active) | 0.989 (inactive) | 0.679 (active) | 1.13 (inactive) | 0.209 (active) | 0.975 (inactive) | 0.952 (inactive) |
| CCN1CCN(c2cc3c(cc2F)c(=O)c(C(=O)O)cn3C2CC2)CC1 [Enrofloxacin] (20 µM) | 0.0184 | 0.0344 | 0.107 | 1.29 | 0.0794 (active) | 0.0498 (active) | 0.982 (inactive) | 0.658 (inactive) | 0.619 (active) | 0.204 (active) | 0.938 (inactive) | 1.05 (inactive) |
| Cc1onc(-c2ccccc2)c1-c1ccc(S(N)(=O)=O)cc1 [Valdecoxib] (20 µM) | 0.979 | 0.98 | 0.973 | 0.87 | 1.08 (inactive) | 0.955 (inactive) | 0.961 (inactive) | 1.07 (inactive) | 0.983 (inactive) | 1.03 (inactive) | 0.972 (inactive) | 0.92 (inactive) |
| N[C@@H](Cc1ccc(O)c(O)c1)C(=O)O [Levodopa] (20 µM) | 1.09 | 0.977 | 0.989 | 0.94 | 1.05 (inactive) | 1.03 (inactive) | 1.03 (inactive) | 1 (inactive) | 1.02 (inactive) | 0.975 (inactive) | 0.997 (inactive) | 1.04 (inactive) |
| Cc1cccc(C)c1NC(=O)C(C)N (stereo not given) [Tocainide hydrochloride] (20 µM) | 0.909 | 1.02 | 0.994 | 1.06 | 1.06 (inactive) | 1.01 (inactive) | 1.02 (inactive) | 1.03 (inactive) | 1 (inactive) | 0.983 (inactive) | 0.976 (inactive) | 1.05 (inactive) |
| OCCN1CCN(CCCN2c3ccccc3Sc3ccc(Cl)cc32)CC1 [Perphenazine] (20 µM) | 1.05 | 0.856 | 0.838 | 0.94 | 1.07 (inactive) | 0.999 (inactive) | 0.897 (inactive) | 1.02 (inactive) | 1.02 (inactive) | 1.01 (inactive) | 0.999 (inactive) | 0.892 (inactive) |
| CCN(CC)CCOCCOC(=O)C1(c2ccccc2)CCCC1 [Carbetapentane citrate] (20 µM) | 1.08 | 1 | 0.996 | 0.743 | 0.992 (inactive) | 1.02 (inactive) | 0.995 (inactive) | 0.958 (inactive) | 0.996 (inactive) | 0.988 (inactive) | 0.993 (inactive) | 0.979 (inactive) |
| CC(=O)NS(=O)(=O)c1ccc(N)cc1 [Sulfacetamide sodic hydrate] (20 µM) | 0.934 | 0.995 | 0.974 | 0.888 | 1.02 (inactive) | 0.976 (inactive) | 1.06 (inactive) | 1.02 (inactive) | 0.996 (inactive) | 0.98 (inactive) | 0.993 (inactive) | 1.08 (inactive) |
| Nc1nc(CC(=O)Nc2ccc(CCNC[C@H](O)c3ccccc3)cc2)cs1 [Mirabegron] (20 µM) | 1.09 | 1.01 | 1.13 | 0.987 | 0.931 (inactive) | 1.02 (inactive) | 0.999 (inactive) | 0.977 (inactive) | 1.01 (inactive) | 1.06 (inactive) | 1.01 (inactive) | 1.05 (inactive) |
| O=C1c2c(O)ccc(O)c2C(=O)c2c(NCCNCCO)ccc(NCCNCCO)c21 [Mitoxantrone dihydrochloride] (20 µM) | 0.733 | 0.831 | 1.02 | 1.24 | 0.924 (inactive) | 1.01 (inactive) | 0.978 (inactive) | 0.999 (inactive) | 1.02 (inactive) | 0.988 (inactive) | 1.04 (inactive) | 0.958 (inactive) |
| Fc1ccc([C@@H]2CCNC[C@H]2COc2ccc3c(c2)OCO3)cc1 [Paroxetine hydrochloride] (20 µM) | 1.01 | 1.06 | 0.971 | 0.929 | 1.05 (inactive) | 0.925 (inactive) | 0.833 (inactive) | 0.692 (inactive) | 0.991 (inactive) | 1.69 (active) | 0.991 (inactive) | 0.885 (inactive) |
| CS(=O)(=O)CCNCc1ccc(-c2ccc3ncnc(Nc4ccc(OCc5cccc(F)c5)c(Cl)c4)c3c2)o1 [Lapatinib] (20 µM) | 1.05 | 1.05 | 1.02 | 1.01 | 1.03 (inactive) | 0.977 (inactive) | 1.03 (inactive) | 0.977 (inactive) | 1.02 (inactive) | 1.04 (inactive) | 1.01 (inactive) | 0.999 (inactive) |
| CC(C)NCC(O)COc1cccc2[nH]ccc12 (stereo not given) [Pindolol] (20 µM) | 1.03 | 1.13 | 1.01 | 0.881 | 0.989 (inactive) | 1.07 (inactive) | 1.12 (inactive) | 1.18 (inactive) | 1.04 (inactive) | 1.21 (inactive) | 1.15 (inactive) | 1.27 (inactive) |
| O=C(O)c1ccccc1OP(=O)(O)O [Fosfosal] (20 µM) | 0.91 | 1.01 | 1.01 | 1.17 | 0.997 (inactive) | 1.05 (inactive) | 1.03 (inactive) | 0.942 (inactive) | 1 (inactive) | 0.995 (inactive) | 0.995 (inactive) | 1.04 (inactive) |
| CN1CCN2c3ccccc3Cc3ccccc3C2C1 (stereo not given) [Mianserine hydrochloride] (20 µM) | 0.914 | 0.996 | 0.995 | 0.931 | 0.916 (inactive) | 0.952 (inactive) | 0.998 (inactive) | 1.02 (inactive) | 0.98 (inactive) | 0.999 (inactive) | 0.999 (inactive) | 1.03 (inactive) |
| NC(=O)N/N=C/c1ccc([N+](=O)[O-])o1 [Nitrofural] (20 µM) | 1.07 | 1 | 0.973 | 0.979 | 0.768 (inactive) | 0.906 (inactive) | 0.792 (active) | 0.6 (active) | 0.947 (inactive) | 1.22 (inactive) | 1.01 (inactive) | 0.836 (inactive) |
| CN(C)CCC[C@@]1(c2ccc(F)cc2)OCc2cc(C#N)ccc21 [Escitalopram oxalate] (20 µM) | 0.99 | 0.986 | 1.11 | 0.828 | 1.02 (inactive) | 0.971 (inactive) | 1.01 (inactive) | 1.01 (inactive) | 1.02 (inactive) | 0.993 (inactive) | 1.02 (inactive) | 0.965 (inactive) |
| NCCc1c[nH]cn1 [Histamine dihydrochloride] (20 µM) | 0.927 | 1.16 | 1.01 | 0.893 | 1.05 (inactive) | 1.05 (inactive) | 1.06 (inactive) | 1.16 (inactive) | 1.02 (inactive) | 0.952 (inactive) | 0.992 (inactive) | 1.05 (inactive) |
| O=C1OC(CN2CCOCC2)CN1/N=C/c1ccc([N+](=O)[O-])o1 (stereo not given) [Furaltadone hydrochloride] (20 µM) | 0.861 | 1.04 | 0.945 | 0.987 | 0.938 (inactive) | 0.89 (inactive) | 0.852 (inactive) | 0.777 (inactive) | 0.939 (inactive) | 1.7 (active) | 1.01 (inactive) | 0.929 (inactive) |
| CCN(CC)CCCC(C)Nc1c2ccc(Cl)cc2nc2ccc(OC)cc12 (stereo not given) [Quinacrine dihydrochloride hydrate] (20 µM) | 1.09 | 1.03 | 0.892 | 1.36 | 1.03 (inactive) | 1.1 (inactive) | 1.07 (inactive) | 1.03 (inactive) | 0.928 (inactive) | 0.982 (inactive) | 0.996 (inactive) | 1.08 (inactive) |
| CC(C)c1cc2c(cc1S(=O)(=O)O)[C@@]1(C)CCC[C@@](C)(C(=O)O)[C@@H]1CC2 [Ecabet sodium] (20 µM) | 1.16 | 1 | 1.01 | 0.982 | 0.974 (inactive) | 0.972 (inactive) | 1.01 (inactive) | 0.955 (inactive) | 1 (inactive) | 1.01 (inactive) | 0.991 (inactive) | 0.995 (inactive) |
| Cc1scc2c1N(C(=O)CN1CCN(C)CC1)c1ccccc1NC2=O [Telenzepine dihydrochloride] (20 µM) | 1.09 | 1.07 | 1 | 1.01 | 0.927 (inactive) | 1.01 (inactive) | 1.01 (inactive) | 1.06 (inactive) | 0.984 (inactive) | 1 (inactive) | 1.01 (inactive) | 0.964 (inactive) |
| CN(C)CC/C=C1\c2ccccc2CSc2ccccc21 [Dosulepin hydrochloride] (20 µM) | 1.07 | 0.99 | 0.968 | 0.844 | 0.887 (inactive) | 1.17 (inactive) | 0.961 (inactive) | 1.03 (inactive) | 0.941 (inactive) | 1.01 (inactive) | 1.06 (inactive) | 0.952 (inactive) |
| CCN(Cc1ccncc1)C(=O)C(CO)c1ccccc1 (stereo not given) [Tropicamide] (20 µM) | 0.93 | 1.01 | 1.04 | 0.969 | 0.947 (inactive) | 1.06 (inactive) | 0.984 (inactive) | 1.03 (inactive) | 0.967 (inactive) | 0.991 (inactive) | 1.03 (inactive) | 0.959 (inactive) |
| CCCCN1CCCCC1C(=O)Nc1c(C)cccc1C (stereo not given) [Bupivacaine hydrochloride] (20 µM) | 1.13 | 1.07 | 1 | 0.881 | 0.967 (inactive) | 1.02 (inactive) | 1.01 (inactive) | 1.02 (inactive) | 0.995 (inactive) | 1.01 (inactive) | 1 (inactive) | 1.02 (inactive) |
